# Measurements taken from PubChem BioAssay AID652126 (The Scripps Research Institute Molecular Screening Center, 2013).
# The campaign covered roughly 370,000 compounds. About 3,700 (1%) were called active. For the sample, actives were picked, then their nearest neighbours and some compounds at random. A number with no mark means an inactive call.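 Rule for the calls: active = activation above the mean over all tested compounds plus 3 SD (cut at about 0.9% in these data); inactive = the rest.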
# Test system: Nuclear hormone receptor DAF-12 (Strongyloides stercoralis)
# Experiment: ssDAF-12 driven luciferase reporter activation – cell-based, luminescence, HEK293, GRIP1 co-expression, lit1-tk-luc, primary screen (AID 652126);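 note: 0% = DMSO-only wells and 100% = 3 µM delta7-dafachronic acid wells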
# Conditions: HEK293 ssDAF-12/GRIP1 lit1-tk-luc reporter, at 6.8 µM, hits give high values, % of 3 µM dafachronic acid response
row,Structure (SMILES),activation
1,COc1ccc(-n2c(COc3ccccc3)nnc2SCC(=O)Nc2ccc3c(c2)OCO3)cc1,-1.47%
2,Cc1ccc(NC(=O)C2CCCN2C(=O)OCc2ccccc2)cc1C (stereo not given),-0.56%
3,CC(c1ccc(N)cc1)c1cn(C)c2ccccc12 (stereo not given),-1.36%
4,COc1cc(/C=N/Nc2nc3ccccc3s2)ccc1O,2.25% (active)
5,CCCn1nc(C(=O)Nc2ccc3nc(C)sc3c2)c2ccccc2c1=O,8.45% (active)
6,Cc1ccccc1NC(=O)C1CCN(c2ncccn2)CC1,0.24%
7,CN(C)/C=C1/C(=O)Nc2ccccc21,1.06% (active)
8,COc1cc(NC(=O)C2CCCN(S(=O)(=O)c3ccc(C(C)(C)C)cc3)C2)cc(OC)c1 (stereo not given),-0.79%
9,COc1c(N2CCN(C(=S)Nc3ccccc3F)C(C)C2)c(F)cc2c(=O)c(C(=O)O)cn(C3CC3)c12 (stereo not given),-0.28%
10,Cc1csc(NC(=O)Nc2ccccc2[N+](=O)[O-])n1,2.54% (active)
11,O=C(c1cn2ccccc2n1)N1CCc2c([nH]c3ccccc23)C1c1ccccn1 (stereo not given),0.91% (active)
12,N[C@@H](Cc1ccccc1)C(=O)N1CCC[C@@H]1C(=O)N1CCC2CCN(S(=O)(=O)c3ccccc3)CC21 (stereo not given in full),-0.75%
13,CCOC(=O)[C@]12CCCCC/C=C\1N(Cc1ccc(OC)cc1)C(=O)[C@H]2CC(=O)NCc1ccc(C)o1,-1.69%
14,CCC(C)C(=O)Nc1cc([N+](=O)[O-])ccc1Cl (stereo not given),-1.16%
15,O=C1C(=O)N(Cc2ccc(-c3ccsc3)cc2)c2ccc(OC(F)(F)F)cc21,-0.76%
16,C=CCN1C(C(=O)OC)CN(Cc2cn(Cc3ccccc3)nn2)CCS1(=O)=O (stereo not given),-1.67%
17,Cc1ccc(C(=O)NNc2ncnc3ccccc23)cc1,1.85% (active)
18,Cc1ccc(-n2c(COc3ccccc3)nnc2SCC(=O)Nc2ccc3c(c2)OCCO3)cc1,-1.43%
19,c1cnc(N2CCN(c3ccc4ccccc4n3)CC2)nc1,1.77% (active)
20,O=C(CN1CCC(NC(=O)NCc2ccccc2)CC1)Nc1ccc2c(c1)OCCO2,-1.37%
21,O=C(OC12CCCN(C1)/C(=C/c1cccnc1)C2)C1CCCC1 (stereo not given),-1.43%
22,CCC(=O)Nc1ccc2c(c1)C(=O)N(C)[C@H]1CC[C@H](CC(=O)NCCOC)O[C@@H]1CO2,-1.05%
23,Cc1nn(-c2ccccc2)c2c1C(c1cccc([N+](=O)[O-])c1)N(c1ccccc1)C(=O)N2 (stereo not given),-2.08%

row,Structure (SMILES),activation
1,CSc1nc(C)nc(C2CC2)c1C#N,-1.49%
2,COc1ccc(-n2c(SCC(=O)Nc3ccc4c(c3)OCCO4)nnc2-c2ccc(Cl)cc2)cc1,-1.63%
3,C=CCN1C(=O)[C@@H](CC(=O)N2CCN(C(=O)OCC)CC2)[C@]2(C(=O)OCC)CCCCC/C=C/12,-1.02%
4,Cc1cc(Cl)ccc1NNC(=O)c1snnc1C,2.01% (active)
5,COc1ccccc1C(=O)N/C(=C/c1ccco1)C(=O)Nc1ccc(C(=O)O)cc1,1.14% (active)
6,Cc1cccc(NC(=O)C[C@H]2CC[C@H]3[C@@H](COc4ccc(NC(=O)Nc5ccccc5)cc4C(=O)N3C)O2)c1,-1.84%
7,C=CCn1c(SCC(=O)Nc2ccc(NC(C)=O)cc2)nc2sc(C)c(C)c2c1=O,-1.09%
8,Cc1c[nH]c2cccc(-c3ccc(Cl)cc3)c12,-0.3%
9,O=S1(=O)c2c(NCc3ccco3)cccc2Oc2ccccc2CN1Cc1cn(Cc2cccc(C(F)(F)F)c2)nn1,-1.24%
10,COc1ccc(Cc2nc3ccc(C(=O)NCC4CCOCC4)cc3o2)cc1OC,-0.41%
11,Cc1sc2nc(SCC(=O)c3ccc(O)c(O)c3)n(Cc3ccco3)c(=O)c2c1C,-1.42%
12,Cc1cc(NC(=O)Nc2ccccc2[N+](=O)[O-])no1,0.25%
13,CCn1c(SCC(C)=O)nc2sc3c(c2c1=O)CCCC3,-2.16%
14,O=C(CSc1nnc(-c2cccc(Cl)c2)n1Cc1ccco1)Nc1ccc(OCc2ccccc2)cc1,-1.14%
15,COC(=O)c1c(NC(=O)COC(=O)[C@@H](NS(=O)(=O)c2ccccc2)C(C)C)sc2c1CCC2,-1.44%
16,Fc1ccc2nc(COCc3nc4ccc(F)cc4[nH]3)[nH]c2c1,-1.23%
17,CCC1CCc2c(sc(NC(C)=O)c2C#N)C1 (stereo not given),-1.82%
18,O=C(Cn1nc(C(F)(F)F)c2c1CCC2)NCc1ccc(F)cc1,-0.8%
19,Cc1ccccc1CN1CCCCC(NC(=O)Nc2ccccc2F)C1=O (stereo not given),-1.37%
20,CCCCCCN1CCS(=O)(=O)N(Cc2ccc(C(F)(F)F)cc2)C(C(=O)OC)C1 (stereo not given),-0.61%
21,CCCCNC(=O)C[C@@H]1C(=O)N(CCc2ccc(Cl)cc2)C2=CCCC[C@]21C(=O)OCC,-2.02%
22,COc1ccc([C@H]2OC(=O)C[C@H]2C(=O)N2CCN(c3ccccc3F)CC2)cc1OC,-0.67%
23,COc1ccc(C)cc1S(=O)(=O)NCCc1ccccc1,-0.72%

row,Structure (SMILES),activation
1,CC(NC(=O)c1ccccc1C(=O)O)c1ccc(-n2ccnc2)cc1 (stereo not given),0.93% (active)
2,Cc1ccc(NC(=O)COc2coc(CN3CCc4ccccc4C3)cc2=O)cc1Cl,-1.76%
3,OC(COc1ccc2ccccc2c1)Cn1cncn1 (stereo not given),-0.42%
4,CCOC(=O)c1c(NC(=S)Nc2ccccc2C)sc2c1CCC2,1.91% (active)
5,CN(Cc1ccc(F)cc1)C(=O)COc1ccc2ccccc2c1,-0.45%
6,Nc1nonc1C(=O)NCCc1ccccc1,-1.42%
7,Cc1ccc(CCNC(=O)c2ccc3nc4ccccc4c(=O)n3c2)cc1,-1.47%
8,CN(Cc1nc2ccccc2s1)C(=O)c1ccc(F)cc1,1.11% (active)
9,COc1ccc(CSc2nnc(SCC(=O)Nc3ccccc3C(F)(F)F)s2)cc1,-1.22%
10,O=C(CN1C(=O)NC2(CCCCC2)C1=O)NCCC1=CCCCC1,-1.49%
11,CN1C(=O)/C(=C\c2cc(Br)cs2)c2ccccc21,1.58% (active)
12,Cc1cc(S(=O)(=O)NCc2ccccn2)c(Cl)cc1Cl,-1.84%
13,C=CCN(C(=O)[C@@H](CCCC)[C@@H](O)c1ccc(Cl)cc1)c1ccccc1,-1.08%
14,CC(=O)c1cc(C#N)c(SCC(=O)Nc2nccs2)nc1C,-0.91%
15,Cc1cc(NC(=O)c2ccco2)c(=O)n(Cc2c(F)cccc2Cl)c1,-1.23%
16,COc1ccc(OC)c(S(=O)(=O)NCCC(C)C)c1,1.47% (active)
17,CN(C)c1ccc(NC(=O)NC2CCCCN(Cc3ccc(Cl)cc3)C2=O)cc1 (stereo not given),-1.57%
18,Cc1ccc(C2=Nc3c(ccc4ccccc34)C(c3ccncc3)=NN2)cc1,1.33% (active)
19,Cc1cc(=O)[nH]c(SCC(=O)Nc2ccc(Cl)cc2C)n1,-1.2%
20,COc1ccc(C(=O)NCC[N+](C)(C)C)cc1,-0.25%
21,c1ccc(-c2c[nH]c(-c3ccccc3)c2)cc1,0.36%
22,O=C(O)c1cccc(S(=O)(=O)N2CC=C(c3ccccc3)CC2)c1,-1.29%
23,CCC(=O)OCCCN1C(=O)CCC12CCC(c1ccccc1)CC2 (stereo not given),-0.68%

row,Structure (SMILES),activation
1,COC(=O)[C@]12C[C@H](CC(=O)NCc3ccccc3)C(=O)N(CCC3=CCCCC3)C1=C[C@H](C(C)C)O[C@@H]2C1CC1,-1.77%
2,COCc1ccc(C(=O)N2CCc3c([nH]c4ccccc34)C2c2ccccn2)s1 (stereo not given),-2.05%
3,CCOc1ncccc1C(=O)Nc1ccc(S(=O)(=O)Nc2nc(C)cc(C)n2)cc1,-0.22%
4,Cn1c(=O)[nH]c(=O)c2c1nc(CN1CCN(c3ccccc3F)CC1)n2CCc1ccccc1,-1.22%
5,O=C(Nc1ccccc1F)c1ccc2c(c1)OCO2,1.22% (active)
6,O=C(Cn1c(-c2ccc(Cl)cc2)noc1=O)N1CCN(c2ccccc2F)CC1,-0.84%
7,O=C1CCC2(CCC(c3ccc(Cl)cc3)CC2)N1CCO (stereo not given),-1.42%
8,O=C(COc1ccc(-c2ccccc2)cc1)NN=C1CCCC1,-1.61%
9,O=C(O)c1cccc(N=NN2CCCCCC2)c1,1.23% (active)
10,COc1ccc(NCCc2ccccn2)cc1,1.17% (active)
11,Brc1ccc2nc(N3CCCC3)sc2c1,1.8% (active)
12,COc1ccccc1CNC(=O)C1CCN(c2nc3ccccc3o2)CC1,-1.15%
13,CC(C)(C)OC(=O)NCc1cc(F)ccc1/C=C/S(=O)(=O)NCCc1ccccc1,-1.87%
14,O=C(Nc1ccc2ccccc2c1)Nc1ccc2snnc2c1,-0.89%
15,CC[C@@H](CCC(=O)N(c1ccccc1)c1ccccc1)C1CC1,-1.64%
16,C=CCn1c(=O)c(C(=O)Nc2ncccc2O)c(O)c2ccccc21,-0.42%
17,CC(C)(C)C1CCC(=NNC(=O)c2ccc(Br)o2)CC1 (stereo not given),-0.04%
18,O=C(O)C1C2C=CC(O2)C1C(=O)Nc1ccccn1 (stereo not given),-1.12%
19,O=c1onc(-c2cccs2)n1Cc1ccccc1,-1.05%
20,COc1cccc(NC(=O)c2cc(S(=O)(=O)N3CCc4ccccc43)cn2C)c1,-1.71%
21,CCOC(=O)[C@]12CCCC=C1N(CCCOC)C(=O)[C@@H]2CC(=O)N1CCOCC1,-1.03%
